# Kir21 inh: Kir2.1 (mouse) channel inhibition; 310,000 tested, 0.85% active; P35561; B-score at 10 µM; HEK293-Kir2.1, FluxOR thallium flux fluorescence; stronger effect = lower value; AID 1672;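 active means fluorescence ratio B-score at or below minus 3 SD of library scores, with starting-brightness B-score within 2 SD, cut at about -4.2 in these data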;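 further: channel flux triggered by added potassium and thallium sulfate stimulus; B-score of peak minus minimum fluorescence over baseline after thallium stimulus; more negative B-score means stronger Kir2.1 block with less thallium influx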
# GPR7 antag: human neuropeptides B/W receptor 1 antagonism; P48145; 290,000 tested, 1.1% active; GPR7-expressing cells, fluorescence antagonist assay; inhibition, % at 4.4 µM; in the data active means inhibition above about 16%, passing the limit was not always enough;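 further: cells stimulated with the agonist NPW; 0% = agonist with vehicle and 100% = vehicle without agonist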
# TMEM16A act: mouse TMEM16A channel activation, primary screen. HEK293 TMEM16A/YFP-H148Q/I152L, iodide quench fluorescence; stronger effect = lower value. 340,000 tested, 0.3% active. Q8BHY3. B-score at 10 µM;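 active means fluorescence-ratio B-score plate-corrected deviation score at least 3 library SD below zero, with starting fluorescence score within 5 deviations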;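 further: channel opened by trigger with iodide after compound preincubation; score built on the fluorescence ratio of max minus min over baseline; more negative score means more quench and so TMEM16A activation or potentiation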
# ANO1 block: inhibitors of mouse TMEM16A calcium-activated chloride channel | AID 588511 | HEK293 TMEM16A/YFP iodide influx fluorescence, ionomycin | normalized B-score (activity score, 25-100; higher = stronger inhibition) at 10 µM | 310,000 tested, 1.2% active | Q8BHY3;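 active means ratio plate-corrected score three or more library SD toward inhibition, starting fluorescence score within five deviations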;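 further: score derived from kinetic fluorescence span divided by baseline fluorescence per well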
# CHT PAM: human CHT allosteric activation. Q9GZV3. CHT-expressing cells, membrane potential dye, choline EC20; stronger effect = higher value; LV-AA mutant CHT in HEK293 cells. 310,000 tested, 0.49% active. AID 488977. B-score at 10 µM;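 active means initial fluorescence not abnormally high and integrated response B-score, plate-corrected, over 3 SD above library mean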
# Target sequence (Q9GZV3 whole entry, looked up): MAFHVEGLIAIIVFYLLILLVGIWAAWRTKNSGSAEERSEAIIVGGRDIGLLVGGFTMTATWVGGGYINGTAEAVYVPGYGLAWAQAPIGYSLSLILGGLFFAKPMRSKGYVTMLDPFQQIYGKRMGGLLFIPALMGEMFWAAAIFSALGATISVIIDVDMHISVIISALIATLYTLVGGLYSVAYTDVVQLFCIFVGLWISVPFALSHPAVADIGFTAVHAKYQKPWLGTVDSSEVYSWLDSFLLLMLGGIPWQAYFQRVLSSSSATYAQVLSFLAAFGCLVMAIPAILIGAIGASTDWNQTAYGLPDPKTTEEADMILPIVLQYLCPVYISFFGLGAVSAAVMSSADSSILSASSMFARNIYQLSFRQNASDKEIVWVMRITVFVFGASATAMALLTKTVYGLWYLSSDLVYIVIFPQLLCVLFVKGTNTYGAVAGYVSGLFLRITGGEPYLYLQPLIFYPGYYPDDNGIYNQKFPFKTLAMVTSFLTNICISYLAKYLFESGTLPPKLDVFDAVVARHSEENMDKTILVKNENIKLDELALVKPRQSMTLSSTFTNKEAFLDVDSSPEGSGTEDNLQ
# CHT block: inhibitors of human choline transporter CHT; Q9GZV3; CHT-expressing cells, membrane potential dye, choline response; stronger effect = lower value; B-score at 10 µM; 310,000 tested, 0.86% active; AID 488975;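 active means B-score over 3 SD under the library average, and starting fluorescence ratio not unusually high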;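 further: choline stimulus applied at its EC90 after an EC20 pre-addition; B-score computed on integrated fluorescence ratio after choline addition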
# CHT activ conf: confirmation of human choline transporter (CHT) activators | AID 504833 | shares compounds with CHT PAM | CHT-expressing cells, membrane potential dye fluorescence (FDSS); % of choline EC20–EC90 response window; HEK293 expressing CHT LV-AA mutant; choline added at its EC20 | 2,500 tested, 91% active | activation, % at 10 µM;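 active means primary screen active, with duplicate mean activation above negative control mean plus 3 SD, cut at about 11% in these data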
# HEK293 MP dye: counter-screen for CHT activators: effect in parental HEK293 cells; shares compounds with CHT PAM; membrane potential dye fluorescence (FDSS); measured after EC20 choline addition; ratio readout change at 10 µM, hits read low; 2,500 tested, 62% active;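 active means duplicate-averaged ratio beyond 3 SD from buffer wells, up or down, though filed actives are nearly all decreases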
# An asterisk follows results filed as active; i = inactive; . = no result given. A selection: hits, their analogues and other compounds. The true share with any hit is near 3.7%.
SMILES,Kir21 inh,GPR7 antag,TMEM16A act,ANO1 block,CHT PAM,CHT block,CHT activ conf,HEK293 MP dye
C=CCOC(=O)C1=C[C@@H](c2csc3ccccc23)C[C@@H](OCCCCO)O1,0.17,.,i,i,i,i,20.2*,i
CC(C)CCNC(=O)/C=C/c1ccc(Br)cc1,0.56,-2.7,i,i,i,i,25.0*,i
COc1ccc(-c2c(-c3cc(OC)c(OC)c(OC)c3)noc2C)cn1,-0.17,6.9,i,i,6.67*,i,33.2*,i
O=C1CC(c2cc([N+](=O)[O-])ccc2Cl)c2c(ccc3ccccc23)N1 (stereo unspecified),0.17,-13.1,i,i,i,i,.,.
C[n+]1ccc(C(=O)N/N=C/c2ccco2)cc1,0.09,-2.1,i,i,7.12*,i,63.6*,-53.9*
CN1CCN(c2nc(-c3cccs3)nc3ccccc23)CC1,0.45,9.4,i,i,i,i,39.1*,-64.8*
N#Cc1cc2c(=O)n3ccccc3nc2n(Cc2cccnc2)c1=O,0.55,.,i,i,6.94*,i,48.0*,-44*
CN1CCN(C(=O)CSc2nc(-c3ccncc3)ccc2C#N)CC1,0.06,-4.1,i,i,8.05*,i,44.2*,-36.6*
N#Cc1ccccc1OCC(=O)NC(=O)NCc1ccco1,-0.09,-4.0,i,i,i,i,.,.
Cc1ccc(NC2Sc3ccccc3NC2=O)cc1Cl (stereo unspecified),1.19,-3.3,i,i,i,i,.,.
COc1ccc(S(=O)(=O)N2c3ccccc3OCC2C)cc1 (stereo unspecified),-3.6,3.7,i,i,7.1*,i,32.3*,i
CCc1ccccc1NC(=O)C1CCCN(c2nccc(C)n2)C1 (stereo unspecified),-1.42,-13.6,i,i,i,i,.,.
O=C(c1cc([N+](=O)[O-])ccc1N1CCCCC1)N1CCc2ccccc21,0.45,8.7,i,i,i,i,35.3*,i
CN(C)/C=N/S(=O)(=O)c1ccc(Cl)c(Cl)c1,-0.38,-5.6,i,i,i,i,.,.
O=C(CSc1nc(=O)n2ccccc2n1)NC1CCCCC1,0.45,.,i,i,i,i,.,.
COCC(=O)Nc1nc2ccccc2s1,-1.23,1.0,i,i,i,i,.,.
Cn1c(=O)c(=O)n(C)c2cc(N3CCOCC3)c(NS(=O)(=O)c3ccc(Br)cc3)cc21,2.34,-12.3,i,i,7.07*,i,52.7*,-43.2*
O=C(NN=C1CCCC1)c1ccccc1OCc1ccc(Cl)cc1,0.08,-1.9,i,i,10.1*,i,13.2*,i
CCOc1cc(NC(=O)c2ccco2)c(OCC)cc1NC(=O)c1ccco1,0.1,0.9,i,i,10.9*,i,21.0*,i
CC/C(=C/c1sc2ccccc2[n+]1CC)SC,-0.16,-9.1,i,i,6.48*,i,50.5*,i
c1cncc(-c2nc(NCC3CCCO3)c3ccccc3n2)c1 (stereo unspecified),-1.27,5.0,i,i,i,i,21.6*,-33.3*
Cc1nc2ccccn2c1-c1ccnc(=S)[nH]1,0.77,-5.5,i,i,6.78*,i,37.0*,-35.1*
Cc1cccc2c(=O)cc(C)n(CC(=O)N3CCCCC3)c12,-0.07,-14.6,i,i,7.58*,i,61.6*,-70.2*

# Screening results: PubChem, several laboratories
